Reference: PubChem BioAssay AID2147 (National Center for Advancing Translational Sciences (NCATS), 2009)
Where “and” joins values, the source holds several entries; their conditions need not be identical. Equal values may be shown once. Among all 230,000 compounds or so, about 3,600 (1.6%) were called active. Where a call stands in place of a potency, no number is given. Inconclusive results (about 15%) are left out. Calls come from the whole dose curve; as a rule, active = well fitted inhibition curve with a large enough effect (not every such curve was filed as active); inconclusive = small, poorly fitted or top-dose-only effect, or another doubt; inactive = no such curve, though single readings can be large or run the other way. The full list was thinned out, with actives kept by preference.

Each molecule was assayed against Lysine-specific demethylase 4E (Homo sapiens) (UniProt B2RXH2) (assay: qHTS Assay for Inhibitors of Human Jumonji Domain Containing 2E (JMJD2E)). Settings: JMJD2E catalytic domain, FDH-coupled NADH fluorescence (FDH is formaldehyde dehydrogenase); series mostly up to 57.1 µM.
Note: nearly all actives have a fitted effect of over 50% in size.
Potency is the fitted concentration of half-maximal effect.

Sequence of Lysine-specific demethylase 4E (Homo sapiens) (B2RXH2 1-337 limits assumed): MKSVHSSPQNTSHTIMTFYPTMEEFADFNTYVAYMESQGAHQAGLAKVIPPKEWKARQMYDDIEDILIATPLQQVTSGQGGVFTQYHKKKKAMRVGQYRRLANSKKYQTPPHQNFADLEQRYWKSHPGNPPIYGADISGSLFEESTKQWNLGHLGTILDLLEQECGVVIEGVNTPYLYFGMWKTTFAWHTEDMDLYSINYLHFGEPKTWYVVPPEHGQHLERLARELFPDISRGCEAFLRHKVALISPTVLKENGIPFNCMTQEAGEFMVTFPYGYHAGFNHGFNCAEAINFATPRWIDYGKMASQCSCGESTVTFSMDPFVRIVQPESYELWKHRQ

Question: How did the Potency turn out when CCOC(=O)c1ccc(N=C2SC(C(=O)NC)CC(=O)N2CCc2ccccc2)cc1 (stereo unspecified) was run?
Answer: inactive

Question: How did the Potency turn out when COc1ccc(C2C(C#N)=C(/N=C/N3CCOCC3)OC3=C2C(=O)CC(C)(C)C3)cc1OC (stereo unspecified) was run?
Answer: inactive

Question: How did the Potency turn out when Cn1c(CSCC(=O)Nc2ccccc2)nnc1SCc1ccccc1 was run?
Answer: inactive

Question: How did the Potency turn out when Cc1ccc(CN(Cc2cccnc2)C(=S)Nc2cc(Cl)ccc2C)cc1 was run?
Answer: inactive

Question: CC(C)C1N=C2c3ccccc3N=C(SCC(=O)c3ccc(O)c(O)c3)N2C1=O (stereo unspecified) was tested. Which Potency did it give?
Answer: 25.1 µM (active)

Question: CCCc1nc2ccccc2c(=O)n1/N=C/c1ccc(O)c(O)c1 was tested. Which Potency did it give?
Answer: 12.6 µM (active)

Question: How did the Potency turn out when COc1ccc(Cc2nnc(SC)[nH]c2=O)cc1 was run?
Answer: inactive

Question: Which Potency does the source give for Cn1nc(C(F)(F)F)cc1C(=O)O here?
Answer: inactive

Question: For Cc1noc(C)c1COC(=O)COc1ccc(-c2ccccc2)cc1, which Potency is on record?
Answer: inactive

Question: How did the Potency turn out when CS(=O)(=O)c1ccc(Cl)c(NC(=O)Nc2ccccc2)c1 was run?
Answer: inactive

Question: For COc1ccc(C2CC(=O)c3c(O)cc(OC4OC(COC5OC(C)C(O)C(O)C5O)C(O)C(O)C4O)cc3O2)cc1O (stereo unspecified), which Potency is on record?
Answer: inactive

Question: For CC(C)(C)c1ccc(/C=C2\Oc3c(ccc(O)c3CN3CCN(CCO)CC3)C2=O)cc1, which Potency is on record?
Answer: 14.1 µM (active)

Question: N#C/C(=C\c1ccc(O)c(O)c1)C(=O)NCc1ccccc1 was tested. Which Potency did it give?
Answer: 15.8 µM (active) and 20 µM (active)

Question: With O=S(=O)(NCCc1csc(-c2ccccc2)n1)c1cccnc1 as the molecule, how does the Potency read?
Answer: inactive

Question: How did the Potency turn out when Cc1cc(-c2nnc(CCC(=O)NC(c3ccccc3)c3ccccc3)o2)no1 was run?
Answer: inactive

Question: Which Potency does the source give for CC(C)C[C@@H](CC(=O)N[C@@H](CCC(=O)O)CC(=O)O)NC(=O)[C@@H]1CCCC[C@H]1NC(=O)C[C@@H](NC(=O)C[C@H](Cc1c[nH]c2ccccc12)NC(=O)[C@@H]1CCCC[C@H]1N)C(C)C here?
Answer: 15.8 µM (active)

Question: With COCCn1c(SCC(=O)Nc2cc(OC)ccc2OC)nc2c(c1=O)SC(C)C2 (stereo unspecified) as the molecule, how does the Potency read?
Answer: inactive

Question: How did the Potency turn out when CN(C)C(=O)c1cccn(Cc2cccc(C(F)(F)F)c2)c1=O was run?
Answer: inactive

Question: For COc1ccc(C(=O)C2CCCN(C(=O)c3cnsn3)C2)c(C)c1 (stereo unspecified), which Potency is on record?
Answer: inactive

Question: Cn1c(C(=O)O)ccc1S(=O)(=O)N(Cc1ccccc1)Cc1ccccc1 was tested. Which Potency did it give?
Answer: inactive

Question: Which Potency does the source give for Cc1cc(C)c(C)c(S(=O)(=O)N[C@@H](C)C(=O)OC(C)C(=O)NC(N)=O)c1C (stereo partly specified) here?
Answer: inactive

Question: With O=[N+]([O-])c1ccccc1NCc1ccc(Cl)cc1 as the molecule, how does the Potency read?
Answer: inactive

Question: How did the Potency turn out when CN(CC(O)COc1ccc(S(=O)(=O)N2CCOCC2)cc1Cl)C1CCCCC1 (stereo unspecified) was run?
Answer: inactive

Question: CCC1C(C#N)=C(SC)NC2=C1C(=O)CC(C)(C)C2 (stereo unspecified) was tested. Which Potency did it give?
Answer: inactive

Question: How did the Potency turn out when O=C(NNS(=O)(=O)c1ccccc1)c1cnn(-c2ccc(Cl)cc2)c1C(F)(F)F was run?
Answer: inactive

Question: For Cc1nccn1CC(=O)N/N=C/c1ccc(O)c(O)c1, which Potency is on record?
Answer: 12.6 µM (active)

Question: How did the Potency turn out when O=C(Nc1ccc(S(=O)(=O)Nc2nccs2)cc1)c1cccc(S(=O)(=O)N2CCOCC2)c1 was run?
Answer: inactive

Question: For COc1cccc(/C=N/NC(=O)c2[nH]nc3c2CCc2ccccc2-3)c1O, which Potency is on record?
Answer: inactive

Question: O=c1cc(-c2ccc(O)c(O)c2)oc2cccc(O)c12 was tested. Which Potency did it give?
Answer: 20 µM (active)

Question: Which Potency does the source give for O=C(NCC(c1cccs1)N1CCOCC1)c1cc(-c2ccccn2)nc2ccccc12 (stereo unspecified) here?
Answer: inactive

Question: With COC(=O)c1cc(C(=O)CSc2nc(C)cc(C)n2)ccc1O as the molecule, how does the Potency read?
Answer: inactive
